PubChem BioAssay AID371 (SRMLSC, 2006)
Hit rate of the full screen: of about 3,300 compounds, about 280 (8.5%) were called active.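 The calls were made as follows: active = mean growth inhibition over the two runs of 50% or more; inactive = mean growth inhibition under 50%.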 The sample as a whole holds a higher share of actives than the screen did.

Experiment: A549 NSCLC cell proliferation inhibitors – ATP luminescence, human non-small cell lung line, primary screen (AID 371);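 also: compound exposure lasted 72 h before the ATP read; 0% = untreated cell signal and 100% = no luminescence left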
Settings: at 10 µM, active compounds read high

Growth inhibition, active:
CC[C@H](C)C(=O)O[C@H]1C[C@@H](C)C=C2C=C[C@H](C)[C@H](CC[C@@H]3C[C@@H](O)CC(=O)O3)[C@H]21 64.9%
Oc1ccccc1-c1nc(NCCN2CCOCC2)c2ccccc2n1 88.2%
CCOC(=O)c1cc2c(=O)n3ccccc3nc2n(Cc2ccccc2Cl)c1=N 52.6%
O=C(Nc1ccc(N2CCN(C(=O)c3ccccc3)CC2)c(Cl)c1)c1ccc(Br)o1 64.9%
CN1CCCN(C(c2ccccc2)c2ccc(Cl)cc2)CC1 (stereo not given) 78.7%
c1ccc(CN2CCN(c3ncnc4c3[nH]c3ccccc34)CC2)cc1 63%
CCCC(=O)N1CCN(c2nc(CC(C)C)c3c(c2C#N)CCC3)CC1 53.8%
O=C(Nc1nc(NC(=O)c2ccco2)n(-c2ccccc2)n1)c1ccccc1 82.7%
c1ccc(-c2nc(NCC3CCCO3)c3ccccc3n2)nc1 (stereo not given) 60.2%
CCSc1nnc(NC(=O)C(CC)(C(F)(F)F)C(F)(F)F)s1 66%
CCOC(=O)C1=C(C)NC(C)=C(C(=O)OC)C1c1cccc([N+](=O)[O-])c1 (stereo not given) 52.7%
CC1(C)Cc2c(c(N3CCOCC3)nc3snc(N)c23)CO1 91%

Growth inhibition, inactive:
CC(C)c1nc2sc3c(c2c(=O)o1)CCCC3 0.69%
C=CCNc1nc(N2CCOCC2)c(C#N)c2c1CN(C)CC2 2.03%
CC(C)C(=O)N1CCN(c2nc(-c3ccccc3)c3c(c2C#N)CC(C)(C)OC3)CC1 34.1%
CC(=O)O[C@]1(C(C)=O)CC[C@H]2[C@@H]3C=C(C)C4=CC(=O)CC[C@]4(C)[C@H]3CC[C@@]21C 34.5%
COC(=O)c1cc(Br)c(=O)n(-c2cc(C)on2)c1 5.44%
c1ccc(SCc2nc3ccccc3[nH]2)nc1 6.85%
CN(C)c1ccc(C=NCC2(O)CCOC(C)(C)C2)cc1 (stereo not given) -1.1%
Cc1ccc2c(=O)c(CN(C)C3CCN(C)CC3)c(C)[nH]c2c1C 5.56%
Cc1cc(C)n(CC2CC(=O)N(c3ccc(F)c(Cl)c3)C2=O)n1 (stereo not given) 1.52%
COC(=O)c1ccccc1N1C(=O)[C@@H]2C(c3ccc(Br)cc3)=NO[C@@H]2C1=O 3.29%
CC(C)NCC(O)COc1ccc(CC(N)=O)cc1 (stereo not given) -2.65%
O=c1/c(=C\c2cccn2-c2ccccc2)sc2nc3ccccc3n12 26.5%
CN1CCN(C2=Nc3cc(Cl)ccc3Nc3ccccc32)CC1 26%
Cc1nn(C)cc1/C=N/n1nnnc1N 3.1%
COCCNc1oc(-c2ccc(F)cc2)nc1C#N 2.78%
Cc1c(C(=O)O)c(=S)sn1CCOc1ccccc1 3.85%
COCCCNC(=O)c1c(N)n(/N=C/c2cccs2)c2nc3ccccc3nc12 17%
O=C(c1ccc(=O)oc1)N1CCN(C(c2ccccc2)c2ccccc2)CC1 41.2%
CCOC(=O)c1[nH]c2ccc(OC)cc2c1NC(=O)CCN1CCCC(C)C1 (stereo not given) 6.76%
Cc1ccc(S(=O)(=O)c2cc3c(=O)n4ccccc4nc3n(C)c2=N)cc1 -2.02%
Cn1c(=O)c2c(nc(NCCCO)n2Cc2cccc(C(F)(F)F)c2)n(C)c1=O 29.2%
Cc1cc(=O)oc2cc(OCCSCCN3CCOCC3)ccc12 8.74%
CC(C(=O)N1CCCCC1)N1C(=O)c2ccccc2C1=O (stereo not given) -14.3%
CCCCOC(=O)CSC1=C(C#N)C(c2ccccc2OC)C(C#N)C(=O)N1 (stereo not given) 6.07%
COC(=O)c1ccc(N2C(=O)CC(N3CCN(C(=O)c4ccco4)CC3)C2=O)cc1 (stereo not given) -5.76%
C=CCn1c(=S)[nH]c2ccccc2c1=O 6.62%
CCOC(=O)c1[nH]c2ccc(Br)cc2c1NC(=O)CCN1CCC(C(=O)OCC)CC1 41.5%
CCOc1ccc(-c2nnc3sc(-c4ccccc4OC)nn23)cc1 -2.6%
CCC1SC(N)=NC1=O (stereo not given) 2.26%
CCCCOC(=O)CSC1=C(C#N)C(c2ccc3c(c2)OCO3)CC(=O)N1 (stereo not given) 40.3%
O=C(O)C1CC=CCC1C(=O)N1CCN(c2nc(-c3ccccc3)c3ccccc3n2)CC1 (stereo not given) 25.7%
Cc1ccc(C(=O)C2=C(O)C(=O)N(c3ncccn3)C2c2ccc(Cl)cc2)o1 (stereo not given) -6.83%
CN(C)[C@@H]1C(=O)C(C(N)=O)=C(O)[C@@]2(O)C(=O)C3=C(O)c4c(O)ccc(Cl)c4[C@@H](O)[C@H]3C[C@@H]12 45.2%
CCSc1nc(N)c(C#N)c(-c2ccccc2Cl)c1C#N 3.11%
COc1ccccc1C(=O)N1CCN(Cc2ccc3c(c2)OCO3)CC1 8.7%
Oc1ccccc1-c1nc(NCc2ccco2)c2ccccc2n1 31.9%
CC1=C(C(=O)Nc2ccccc2)C(c2ccncc2)C(C#N)=C(SCC(=O)NC(C)C)N1 (stereo not given) 6.59%
Cc1cccc(N2C(=O)CC(N3CCN(Cc4ccc(Cl)cc4)CC3)C2=O)c1 (stereo not given) -1.79%
CCCCCSc1nc(O)cc(=O)[nH]1 -0.41%
COc1cccc(-c2nc(NCc3ccco3)c3ccccc3n2)c1O 9.14%
CN=c1sc2ccccc2n1CC(O)COc1ccccc1 (stereo not given) 25.3%
CCCCC(=O)Nc1c(O)c2ccccc2[nH]c1=O 3.38%
COc1ccccc1OCC(=O)Nc1ccc(S(=O)(=O)Nc2cc(C)nc(C)n2)cc1 5.4%
CCCCC1CC1C(=O)Nc1ccc(OC)c(OC)c1 (stereo not given) 11%
Cc1ccc(C(C)C)c(OCCNc2nc3c(c(=O)n(C)c(=O)n3C)n2C)c1 20.2%
CCOC(=O)C1=C(C)NC(=O)C1CC(=O)Nc1ccccc1 (stereo not given) -0.76%
COc1cc(Cn2ccnc2)c(OC)cc1Cn1ccnc1 1%
Cc1cc(/C(O)=C2\C(=O)C(=O)N(CCN(C)C)C2c2ccncc2)ccc1OCc1ccccc1 (stereo not given) 2.4%
